Screens deposited in PubChem BioAssay by several laboratories.
Rows were chosen to be rich in hits. Some 3.3% of all compounds tested hit in one or more screens of this group.
697 NFkB inh = lowers PMA/ionomycin-induced NF-kB signal in 697 B cells | 697 B-cell NF-kB luciferase reporter, 16 h | inhibition, % at 4 µM | 0.33% of 330,000 active | AID 435022; in the data active means inhibition above about 35%
Gli-Sufu antag = antagonists of Gli-Sufu signaling; inhibition, % at 5 µM; Sufu-KO-LIGHT fibroblasts, Gli luciferase reporter luminescence; AID 588413; 0.74% of 340,000 active;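 active means inhibition above about 55%, limit read from the data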;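 further: 0% = DMSO-treated cells and 100% = wells with medium but no cells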
SMARCA2 act = SMARCA2 function activation, primary screen; MG213 cells, MMTV-luciferase reporter, dexamethasone, overnight; activation, % at 9.1 µM; 1% of 370,000 active; AID 652017; in the data active means activation above about 7.8%;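 further: 0% = vehicle wells and 100% = reference activator wells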
Jurkat NFkB inh = inhibitors of the PMA/ionomycin-induced NF-kB reporter in Jurkat cells; 0.53% of 330,000 active; inhibition, % at 4 µM; AID 435003; PMA/ionomycin-induced NF-kB luciferase reporter, luminescence; in the data active means inhibition above about 50%
esBAF inh = SWI/SNF esBAF complex inhibition; mouse ES cells, Bmi1-luciferase knock-in reporter, 24 h; 100% = twice the neutral-well signal; reporter increase, % at 12.5 µM; 2% of 350,000 active; in the data active means activation above about 40%;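 further: 0% = median of the plate's neutral control wells and 100% = double that signal; a rise in the Bmi1 reporter signal indicates esBAF inhibition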
SMARCA2 act conf = SMARCA2 activation, confirmation screen. shares compounds with SMARCA2 act. MG213 cells, MMTV-luciferase with dexamethasone, luminescence, overnight; MG213 cells expressing E1A, Rb sequestered; DMSO wells 0%, reference activator 100%. activation, % at 9.1 µM. 30% of 3,500 active. AID 652260;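 active means activation above its plate's cutoff, the mean activation of tested wells plus 3 SD, cut at about 7.9% in these data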
GAL4-VP16 Luc = GAL4-VP16 reporter activation counter-screen. shares compounds with SMARCA2 act. HEK293 GAL4-VP16 pG5luc reporter, luciferase luminescence; scaled: DMSO wells 0%, SAHA wells 100%. activation, % at 9.1 µM. 41% of 3,500 active. AID 686939;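 active means activation above the solvent-only control well mean plus 3 SD, averaged across control plates, cut at about 5.2% in these data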
Active calls of the source: *; x = no result given.

SMILES	697 NFkB inh	Gli-Sufu antag	SMARCA2 act	Jurkat NFkB inh	esBAF inh	SMARCA2 act conf	GAL4-VP16 Luc
CCC(N=c1cc(-c2ccc(OC)cc2)oc2ccc(C)cc12)C(=O)O (configuration not stated)	-179.4	-32.4	16.8*	-134.3	x	10.6*	8.8*
O=C(O)Cn1cnc2c(OCc3ccccc3)ncnc21	-7.0	17.6	0.5	-5.1	2.3	x	x
CC/S(=N\S(=O)(=O)c1ccc(C)cc1)c1ccccc1 (configuration not stated)	-4.3	4.6	8.1*	-2.8	0.5	-3.7	-1.3
CCCNC(=O)C[C@@H]1C[C@H]2c3cc(NC(=O)NC4CCCC4)ccc3O[C@H]2[C@H](CO)O1	x	x	x	x	1.6	x	x
COc1ccc(N=Cc2nc(-c3ccco3)oc2O)cc1	-35.9	-41.6	8.8*	-33.0	63.1*	9.9*	4.3
CC(O)CN=c1cc(-c2ccccc2)oc2ccc(Cl)cc12 (configuration not stated)	-45.4	-9.0	8.4*	-48.7	-8.8	18.1*	12.8*
Cc1occc1-c1nnc(SCC(=O)c2c(N)n(Cc3ccccc3)c(=O)n(C)c2=O)n1C	0.3	5.6	-0.9	2.5	6.5	x	x
Cc1ccccc1CN(C)C[C@H]1OCc2cn(nn2)CCCC(=O)N([C@H](C)CO)C[C@@H]1C	x	x	x	x	-0.6	x	x
CCN(CC)C(=O)CSc1nc(N)c2c3c(sc2n1)CC(C)CC3 (configuration not stated)	-75.5	-28.9	8.3*	-35.9	x	4.1	8.1*
S=c1nccc(-c2ccc(Cl)cc2)[nH]1	10.8	9.0	8.1*	-6.0	x	-1.5	3.1
Cc1ccc(-c2ccc(C(=O)Nc3cccc(F)c3)o2)c2ccccc12	-9.4	-0.9	0.7	-8.3	11.6	x	x
C/C(=N\NC(=O)c1nnn(-c2nonc2N)c1C)c1ccc(OCc2ccccc2)cc1	-87.1	-11.9	14.4*	-36.6	19.9	4.5	6.1*
COc1ccc(Oc2nc(SC)nc3ccsc23)cc1	-35.8	1.9	1.1	17.0	-0.1	x	x
O=c1[nH]c2ccc(S(=O)(=O)Nc3ccc(-c4nnc5n4CCCCC5)cc3)cc2o1	25.3	-2.0	12.1*	7.5	-5.1	-1.6	0.7
COc1ccc(-c2ccc(C(=O)C3CC3)cc2)cc1	-172.9	-43.7	10.3*	-118.0	37.2	8.2*	15.1*
C[C@H](CO)N1C[C@H](C)[C@@H](CN(C)Cc2cncnc2)Oc2ncc(-c3cccc(C#N)c3)cc2C1=O	x	x	x	x	-4.3	x	x
COc1ccccc1/C=N/NC(=O)C(=O)N1CCN(c2ccccc2OC)CC1	-16.6	-7.5	10.1*	-5.7	x	-1.1	-0.6
CC(=O)Oc1ccc2occ(C(=O)c3ccccc3)c2c1	-98.8	3.1	-0.4	-61.0	x	x	x
COc1ccc(S(=O)(=O)N(C)C[C@@H]2Oc3cc(C#CC4CC4)ccc3S(=O)(=O)N([C@@H](C)CO)C[C@@H]2C)cc1	x	x	x	x	-1.1	x	x
COc1cc(/C=N/N=C2/NC(=O)C(Cc3ccccc3)S2)ccc1O (configuration not stated)	-13.1	-16.2	9.0*	-23.4	14.1	6.4	5.3*
Cc1ccc(Nc2nc(COC(=O)COc3ccc(C=O)cc3)cs2)cc1	-64.0	-24.2	9.8*	-32.1	48.7*	8.1*	9.0*
CC(C)c1ccc(N(C(=O)c2ccco2)C(C(=O)NC2CCCC2)c2ccncc2)cc1 (configuration not stated)	-74.2	10.2	8.0*	-52.2	46.8*	3.0	2.5
CCCNC(=O)N1C[C@@H](C)[C@H](OC)CN(C)C(=O)c2cc(NS(=O)(=O)CC(F)(F)F)ccc2OC[C@@H]1C	x	x	x	x	-3.9	x	x
COc1ccc(C(=O)Nc2ccc3c(c2)OC[C@H](C)N(C(C)=O)C[C@H](C)[C@H](OC)CN(C)C3=O)cc1	x	x	x	x	-4.9	x	x
O=C1NC(c2ccc(Br)cc2)=N/C1=C/c1ccco1	-95.4	-4.2	8.1*	-100.9	x	7.7	10.7*
COc1cc(NC(=O)CSc2c3c(nc4ccccc24)CCC3)cc(OC)c1OC	-13.3	4.1	-1.7	-5.9	x	x	x
CC1CN(C(=O)CCC(=O)NC(C)c2ccccc2)c2cc(Cl)ccc2O1 (configuration not stated)	7.5	1.1	8.3*	-15.9	-3.1	-2.1	1.5
O=C1NC(c2ccccc2Cl)=N/C1=C/c1ccco1	-24.7	0.8	18.4*	-20.2	x	9.7*	8.1*
